From PubChem BioAssay (NCI)
Where “and” joins values, the source holds several entries; their conditions need not be identical. Equal values may be shown once. The panel holds about 83,000 compounds, 20% with a hit somewhere; the sample as a whole holds those more often.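 Results are percent growth after 48 hours of single-concentration exposure. 100 means growth as in untreated cells, lower positive values show inhibition; negative values down to -100 show cell death.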 Calls of active or inactive are those of the source. How the source made its calls: active means growth percent below 10; inactive means the rest.

How the values were obtained:
Experiment in all cases: NCI-60 one-dose screen, 48 h (100 = growth as untreated, 0 = no growth, -100 = all killed)
Details in all cases: 10 µM unless noted
HCT-15 colon = tested on: HCT-15 colon
HT29 colon = tested on: HT29 colon
SNB-75 CNS = tested on: SNB-75 CNS
SNB-19 CNS = tested on: SNB-19 CNS
U251 CNS = tested on: U251 CNS
PC-3 prostate = tested on: PC-3 prostate
SK-MEL-5 melanoma = tested on: SK-MEL-5 melanoma
UACC-62 melanoma = tested on: UACC-62 melanoma
LOX IMVI melanoma = tested on: LOX IMVI melanoma
SK-MEL-28 melanoma = tested on: SK-MEL-28 melanoma
SK-MEL-2 melanoma = tested on: SK-MEL-2 melanoma
EKVX NSCLC = tested on: EKVX NSCLC
SN12C renal = tested on: SN12C renal
UO-31 renal = tested on: UO-31 renal
ACHN renal = tested on: ACHN renal
CAKI-1 renal = tested on: CAKI-1 renal
A498 renal = tested on: A498 renal
CCRF-CEM leukemia = tested on: CCRF-CEM leukemia
MOLT-4 leukemia = tested on: MOLT-4 leukemia
TK-10 renal = tested on: TK-10 renal

Cc1c(Cl)cc(Cl)c(N)c1Cl
growth (HCT-15 colon): 104% (inactive)
growth (HT29 colon): 108% (inactive)
growth (SNB-75 CNS): 91.2% (inactive)
growth (SNB-19 CNS): 109% (inactive)
growth (U251 CNS): 99.4% (inactive)
growth (PC-3 prostate): 92.2% (inactive)
growth (SK-MEL-5 melanoma): 106% (inactive)
growth (UACC-62 melanoma): 105% (inactive)
growth (LOX IMVI melanoma): 99% (inactive)
growth (SK-MEL-28 melanoma): 110% (inactive)
growth (SK-MEL-2 melanoma): 104% (inactive)
growth (EKVX NSCLC): 103% (inactive)
growth (SN12C renal): 117% (inactive)
growth (UO-31 renal): 92.6% (inactive)
growth (ACHN renal): 115% (inactive)
growth (CAKI-1 renal): 88.7% (inactive)
growth (A498 renal): 91% (inactive)
growth (CCRF-CEM leukemia): 95.5% (inactive)
growth (MOLT-4 leukemia): 110% (inactive)

CCCCC/C(C)=N\NC(N)=S
growth (HCT-15 colon): 79.4% (inactive)
growth (HT29 colon): 55.3% (inactive)
growth (SNB-75 CNS): 86.6% (inactive)
growth (SNB-19 CNS): 105% (inactive)
growth (U251 CNS): 80.2% (inactive)
growth (PC-3 prostate): 89.4% (inactive)
growth (SK-MEL-5 melanoma): 90% (inactive)
growth (UACC-62 melanoma): 96.2% (inactive)
growth (LOX IMVI melanoma): 95.6% (inactive)
growth (SK-MEL-28 melanoma): 94.2% (inactive)
growth (SK-MEL-2 melanoma): 103% (inactive)
growth (EKVX NSCLC): 55.4% (inactive)
growth (SN12C renal): 84.4% (inactive)
growth (UO-31 renal): 61.8% (inactive)
growth (TK-10 renal): 100% (inactive)
growth (ACHN renal): 92.6% (inactive)
growth (A498 renal): 84.7% (inactive)
growth (CCRF-CEM leukemia): 41.1% (inactive)
growth (MOLT-4 leukemia): 57.2% (inactive)

COc1ccc(/C=C/C(=O)O)cc1OC
growth (HCT-15 colon): 106% (inactive) and 103% (inactive)
growth (HT29 colon): 106% (inactive) and 97.3% (inactive)
growth (SNB-75 CNS): 96.5% (inactive) and 103% (inactive)
growth (SNB-19 CNS): 102% (inactive) and 107% (inactive)
growth (U251 CNS): 100% (inactive) and 103% (inactive)
growth (PC-3 prostate): 95.1% (inactive) and 98.3% (inactive)
growth (SK-MEL-5 melanoma): 98% (inactive) and 97.9% (inactive)
growth (UACC-62 melanoma): 98.9% (inactive) and 97.5% (inactive)
growth (LOX IMVI melanoma): 100% (inactive) and 98.9% (inactive)
growth (SK-MEL-28 melanoma): 111% (inactive) and 115% (inactive)
growth (SK-MEL-2 melanoma): 108% (inactive) and 101% (inactive)
growth (EKVX NSCLC): 106% (inactive) and 103% (inactive)
growth (SN12C renal): 101% (inactive) and 105% (inactive)
growth (UO-31 renal): 100% (inactive) and 97.5% (inactive)
growth (TK-10 renal): 102% (inactive) and 92.5% (inactive)
growth (ACHN renal): 104% (inactive) and 112% (inactive)
growth (CCRF-CEM leukemia): 98.1% (inactive)
growth (MOLT-4 leukemia): 104% (inactive) and 108% (inactive)

c1ccc2c[n+](Cc3ccc4ccccc4n3)ccc2c1
growth (HCT-15 colon): 106% (inactive)
growth (HT29 colon): 57.2% (inactive)
growth (SNB-75 CNS): 79.7% (inactive)
growth (SNB-19 CNS): 71.2% (inactive)
growth (U251 CNS): 55.4% (inactive)
growth (PC-3 prostate): 50.9% (inactive)
growth (SK-MEL-5 melanoma): 15.1% (inactive)
growth (UACC-62 melanoma): 90% (inactive)
growth (LOX IMVI melanoma): 88.8% (inactive)
growth (SK-MEL-28 melanoma): 87.6% (inactive)
growth (SK-MEL-2 melanoma): 102% (inactive)
growth (EKVX NSCLC): 82.5% (inactive)
growth (SN12C renal): 80% (inactive)
growth (UO-31 renal): 82.4% (inactive)
growth (TK-10 renal): 99.9% (inactive)
growth (A498 renal): 79.4% (inactive)
growth (CCRF-CEM leukemia): 76.8% (inactive)
growth (MOLT-4 leukemia): 92.4% (inactive)

O=C(O)COc1ccccc1F
growth (HCT-15 colon): 113% (inactive)
growth (HT29 colon): 113% (inactive)
growth (SNB-75 CNS): 94.4% (inactive)
growth (SNB-19 CNS): 107% (inactive)
growth (U251 CNS): 109% (inactive)
growth (PC-3 prostate): 82.6% (inactive)
growth (SK-MEL-5 melanoma): 95% (inactive)
growth (UACC-62 melanoma): 101% (inactive)
growth (LOX IMVI melanoma): 96.5% (inactive)
growth (SK-MEL-28 melanoma): 112% (inactive)
growth (SK-MEL-2 melanoma): 102% (inactive)
growth (EKVX NSCLC): 111% (inactive)
growth (SN12C renal): 98.3% (inactive)
growth (UO-31 renal): 103% (inactive)
growth (TK-10 renal): 109% (inactive)
growth (CAKI-1 renal): 93.2% (inactive)
growth (A498 renal): 102% (inactive)
growth (CCRF-CEM leukemia): 92.3% (inactive)
growth (MOLT-4 leukemia): 95.3% (inactive)

Cn1c(N)c(N=O)c(=O)n(C)c1=O
growth (HCT-15 colon): 105% (inactive) and 101% (inactive)
growth (HT29 colon): 111% (inactive) and 90.2% (inactive)
growth (SNB-75 CNS): 86.9% (inactive) and 92.6% (inactive)
growth (SNB-19 CNS): 99.8% (inactive) and 102% (inactive)
growth (U251 CNS): 92.9% (inactive) and 101% (inactive)
growth (PC-3 prostate): 96.2% (inactive) and 96.9% (inactive)
growth (SK-MEL-5 melanoma): 137% (inactive) and 99.6% (inactive)
growth (UACC-62 melanoma): 103% (inactive) and 93.1% (inactive)
growth (LOX IMVI melanoma): 100% (inactive)
growth (SK-MEL-28 melanoma): 104% (inactive) and 100% (inactive)
growth (SK-MEL-2 melanoma): 108% (inactive) and 102% (inactive)
growth (EKVX NSCLC): 97.4% (inactive) and 95.9% (inactive)
growth (SN12C renal): 109% (inactive) and 93.8% (inactive)
growth (UO-31 renal): 82% (inactive) and 92.5% (inactive)
growth (TK-10 renal): 120% (inactive) and 92.8% (inactive)
growth (CAKI-1 renal): 102% (inactive)
growth (A498 renal): 99% (inactive) and 78% (inactive)
growth (CCRF-CEM leukemia): 106% (inactive) and 116% (inactive)
growth (MOLT-4 leukemia): 93.9% (inactive) and 117% (inactive)

CNc1ccc(O)cc1
growth (HCT-15 colon): 103% (inactive) and 102% (inactive)
growth (HT29 colon): 114% (inactive) and 113% (inactive)
growth (SNB-75 CNS): 84.1% (inactive) and 66.5% (inactive)
growth (SNB-19 CNS): 102% (inactive) and 98.3% (inactive)
growth (U251 CNS): 101% (inactive) and 99.3% (inactive)
growth (PC-3 prostate): 102% (inactive) and 100% (inactive)
growth (SK-MEL-5 melanoma): 98.2% (inactive) and 112% (inactive)
growth (UACC-62 melanoma): 108% (inactive) and 89.3% (inactive)
growth (LOX IMVI melanoma): 101% (inactive) and 93.9% (inactive)
growth (SK-MEL-28 melanoma): 114% (inactive) and 137% (inactive)
growth (SK-MEL-2 melanoma): 110% (inactive) and 118% (inactive)
growth (EKVX NSCLC): 80.1% (inactive)
growth (SN12C renal): 103% (inactive)
growth (UO-31 renal): 82.4% (inactive) and 95.4% (inactive)
growth (TK-10 renal): 144% (inactive) and 121% (inactive)
growth (A498 renal): 90.9% (inactive) and 68.1% (inactive)
growth (CCRF-CEM leukemia): 101% (inactive) and 110% (inactive)
growth (MOLT-4 leukemia): 110% (inactive) and 129% (inactive)

CCOC(=O)C1=CC(=O)CC(C)(C)O1
growth (HCT-15 colon): 101% (inactive) and 103% (inactive)
growth (HT29 colon): 92.6% (inactive) and 101% (inactive)
growth (SNB-75 CNS): 116% (inactive)
growth (SNB-19 CNS): 104% (inactive) and 109% (inactive)
growth (U251 CNS): 104% (inactive) and 99.9% (inactive)
growth (PC-3 prostate): 88.7% (inactive) and 105% (inactive)
growth (SK-MEL-5 melanoma): 112% (inactive)
growth (UACC-62 melanoma): 104% (inactive) and 106% (inactive)
growth (LOX IMVI melanoma): 103% (inactive) and 107% (inactive)
growth (SK-MEL-2 melanoma): 114% (inactive)
growth (EKVX NSCLC): 104% (inactive) and 126% (inactive)
growth (SN12C renal): 110% (inactive) and 102% (inactive)
growth (UO-31 renal): 92.5% (inactive) and 101% (inactive)
growth (TK-10 renal): 96.1% (inactive) and 107% (inactive)
growth (ACHN renal): 102% (inactive) and 106% (inactive)
growth (CAKI-1 renal): 99.7% (inactive) and 104% (inactive)
growth (A498 renal): 108% (inactive) and 105% (inactive)
growth (CCRF-CEM leukemia): 90% (inactive) and 104% (inactive)
growth (MOLT-4 leukemia): -47.2% (active) and 106% (inactive)

Cc1ccc([N+](=O)[O-])cc1Br
growth (HCT-15 colon): 101% (inactive)
growth (HT29 colon): 70.7% (inactive)
growth (SNB-75 CNS): 104% (inactive)
growth (SNB-19 CNS): 97.9% (inactive)
growth (U251 CNS): 96.4% (inactive)
growth (PC-3 prostate): 94.8% (inactive)
growth (SK-MEL-5 melanoma): 99.8% (inactive)
growth (UACC-62 melanoma): 95.8% (inactive)
growth (LOX IMVI melanoma): 105% (inactive)
growth (SK-MEL-2 melanoma): 95.6% (inactive)
growth (EKVX NSCLC): 101% (inactive)
growth (SN12C renal): 98.2% (inactive)
growth (UO-31 renal): 92.1% (inactive)
growth (TK-10 renal): 97.1% (inactive)
growth (ACHN renal): 98.3% (inactive)
growth (CAKI-1 renal): 101% (inactive)
growth (CCRF-CEM leukemia): 105% (inactive)
growth (MOLT-4 leukemia): 81.7% (inactive)

Cc1ccc(C(=O)c2ccc(C)cc2)cc1
growth (HCT-15 colon): 99.8% (inactive) and 102% (inactive)
growth (HT29 colon): 95.4% (inactive) and 102% (inactive)
growth (SNB-75 CNS): 86.4% (inactive) and 99.5% (inactive)
growth (SNB-19 CNS): 86.9% (inactive) and 105% (inactive)
growth (U251 CNS): 94.1% (inactive) and 105% (inactive)
growth (PC-3 prostate): 95.8% (inactive) and 92.5% (inactive)
growth (SK-MEL-5 melanoma): 95.6% (inactive) and 100% (inactive)
growth (UACC-62 melanoma): 92.7% (inactive) and 101% (inactive)
growth (LOX IMVI melanoma): 100% (inactive) and 90.4% (inactive)
growth (SK-MEL-2 melanoma): 98.5% (inactive) and 98.1% (inactive)
growth (EKVX NSCLC): 92.6% (inactive) and 101% (inactive)
growth (SN12C renal): 92.6% (inactive) and 103% (inactive)
growth (UO-31 renal): 76.9% (inactive) and 98.3% (inactive)
growth (CAKI-1 renal): 93.4% (inactive)
growth (A498 renal): 96.4% (inactive) and 111% (inactive)
growth (CCRF-CEM leukemia): 91.6% (inactive) and 93.3% (inactive)
growth (MOLT-4 leukemia): 82.5% (inactive) and 97.8% (inactive)

CCCCCCCCCCCCCCCCC(=O)O
growth (HCT-15 colon): 102% (inactive)
growth (HT29 colon): 97.7% (inactive)
growth (SNB-75 CNS): 101% (inactive)
growth (SNB-19 CNS): 105% (inactive)
growth (U251 CNS): 98% (inactive)
growth (PC-3 prostate): 104% (inactive)
growth (SK-MEL-5 melanoma): 100% (inactive)
growth (UACC-62 melanoma): 101% (inactive)
growth (LOX IMVI melanoma): 98.4% (inactive)
growth (SK-MEL-28 melanoma): 117% (inactive)
growth (SK-MEL-2 melanoma): 103% (inactive)
growth (EKVX NSCLC): 106% (inactive)
growth (SN12C renal): 103% (inactive)
growth (TK-10 renal): 86.6% (inactive)
growth (ACHN renal): 112% (inactive)
growth (CAKI-1 renal): 104% (inactive)
growth (A498 renal): 115% (inactive)
growth (CCRF-CEM leukemia): 91.5% (inactive)
growth (MOLT-4 leukemia): 95% (inactive)
